HT1080NT lethal: kills 2HG-producing HT-1080-NT fibrosarcoma cells; HT-1080-NT fibrosarcoma viability, CellTiter-Glo ATP luminescence, 48 h; Potency, µM (titrated, usually from 46.1 µM), most hits filed as cytotoxic; 360,000 compounds, 1.6% hits;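 also: NT is the 2HG producing partner of a matched IDH1 knockdown line; nearly all actives have a fitted effect of over 55% in size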
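HT-1080-NT fibrosarcoma cells (2HG-overproducing), 750 cells/well in RPMI with 5% FBS, dosed after 2 h and incubated 48 h at 37C. CellTiter-Glo luminescence normalized to DMSO and no-cell wells; concentration-response curves fitted and classed.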
DT40 TDP1 CPT: DT40-hTDP1 cell growth loss with CPT. chicken DT40 Tdp1-/-;hTDP1 cells + 20 nM CPT, ATP luminescence, 48 h. Potency, µM (highest dose often 46.2 µM), usual class: inhibitors. 420,000 compounds, 12% hits. AID 686979; also: nearly all actives have a fitted effect of over 55% in size
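Cell growth measured by CellTiter-Glo luminescence after a minimum 48 h, 37 C compound exposure with 20 nM CPT in Tdp1-knockout DT40 cells stably expressing hTDP1, seeded 400/well; qHTS titration format.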
TDP1 cell noCPT: qHTS for Inhibitors of human tyrosyl-DNA phosphodiesterase 1 (TDP1): qHTS in cells in absence of CPT | Potency, µM (doses to about 46.2 µM), actives largely listed as inhibitors | 420,000 compounds, 15% hits | AID 686978, 2013 | DT40 Tdp1-/- hTDP1 cells, no CPT, ATP luminescence, 48 h; also: nearly all actives have a fitted effect of over 55% in size
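Growth kinetics read by CellTiter-Glo luminescence after ≥48 hr at 37 °C. Cells: DT40 Tdp1-/- stably carrying human TDP1, 400 per well, compound exposure in the absence of CPT (DMSO vehicle).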
HT1080 IDH1KD tx: toxicity to HT-1080 IDH1 knockdown cells (counter line). AID 686971. Potency, µM (series often up to 46.1 µM), usual class: cytotoxic. HT-1080 IDH1 knockdown viability, ATP luminescence, 48 h. 360,000 compounds, 2% hits
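After a 2 h attachment period, IDH1KD HT-1080 cells took pin-transferred compound for 48 h at 37 °C; ATP-based luminescence after 10 min room-temperature reagent incubation reported viability.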
KB-3-1 tox: kills parental KB-3-1 adenocarcinoma cells. Potency, µM (doses to about 46.1 µM), usual class: cytotoxic. KB-3-1 viability, CellTiter-Glo ATP luminescence, 72 h. AID 1347075. 400,000 compounds, 1.4% hits; also: nearly all actives have a fitted effect of over 60% in size
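Viability of parental KB-3-1 cells, measured by CellTiter-Glo luminescence, followed a 72 h incubation at 37 °C with pinned compounds in phenol-red-free DMEM containing 10% FBS.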
KB-V1 cytotox: KB-V1 MDR subline cytotoxicity. KB-V1 MDR cells viability, CellTiter-Glo, 72 h. Potency, µM (titrated, usually from 46.1 µM), usual class: cytotoxic. 400,000 compounds, 3.4% hits; also: nearly all actives have a fitted effect of over 60% in size
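Readout: CellTiter-Glo luminescence, 10 min after addition. Cells: KB-V1 MDR subline, 72 h at 37 degrees C with compound. Analysis: corrected, normalized data fitted to concentration-effect curves.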
Hits are given with their value; – = inactive; ? = inconclusive; · = not tested or not shown; ! = not active in a repeat; [ ] = dose if it differs, or a comment. In the library only some 19% were active in any assay of this set; here they are far more common. Calls follow the shape of the dose curve; as a rule, active = well fitted curve in the direction sought with a large enough effect; inconclusive = small, poorly fitted or top-dose-only effect, or another doubt; inactive = no such curve, though single readings can be large; an effect the other way counts as inactive or inconclusive.

SMILES | HT1080NT lethal | DT40 TDP1 CPT | TDP1 cell noCPT | HT1080 IDH1KD tx | KB-3-1 tox | KB-V1 cytotox
CCCCN(CC)CCCNC(=O)c1cn(C)c2ccc(S(=O)(=O)N(C)C3CCCCC3)cc2c1=O | – | ? | ? | – | ? | –
CN(C)c1ccc(CN(CC2CCCO2)C(=O)c2cc3ccccc3o2)cc1 (configuration not stated) | – | 18µM | ? | – | – | –
N#CC1(c2ccccc2)CCC(NCCc2ccccc2)CC1 (configuration not stated) | – | ? | 18µM | – | – | –
CN(C)CC(C)(C)CNS(=O)(=O)c1cccc(Cl)c1Cl | – | – | – | – | – | –
COc1ccc(NC(=O)Cn2nnc(-c3ccccc3F)n2)cc1 | – | – | – | – | – | –
CC1(C)Cc2c(sc3nc(-c4cc5ccccc5o4)n(N)c(=O)c23)CO1 | – | ? | 20.6µM | – | – | ?
CCCCC(C)Sc1nc2c([nH]1)c(=S)n(C)c(=O)n2C (configuration not stated) | – | 3.66µM | 5.17µM | ? | ? | 4.11µM
C=CCN(c1ccccc1OC)S(=O)(=O)c1cccc(C(=O)NCc2cccs2)c1 | – | 14.6µM | 18.4µM | – | – | ?
NC1=NC(=O)C(Cc2cc(Cl)ccc2Cl)S1 (configuration not stated) | – | – | – | – | – | –
Cc1ccc(-c2cc(C(=O)N3CCCCC3)c3ccccc3n2)cc1C | – | 16.4µM | 23.1µM | – | – | –
COc1ccc(NC(=O)/C(C#N)=C/C=C/c2ccco2)cc1 | ? | 8.2µM | 9.2µM | ? | 7.31µM | 13µM
COc1ccc(NC(=O)c2cc(C(C)C)on2)cc1OC | – | ? | – | – | – | 21µM
O=C(CCCCCn1c(=O)[nH]c2ccccc2c1=O)NCc1ccccc1 | · | – | – | · | – | –
COc1ccc(CNC(=S)Nc2cccc(OC)c2)cc1 | – | – | – | – | – | –
COC(=O)Cc1[nH]nc2c1C(c1ccc(O)c(OC)c1)C(C#N)=C(N)O2 (configuration not stated) | – | – | – | – | – | –
NC(=O)c1cccn1Cc1ccccc1Cl | – | ? | ? | – | – | –
Cn1c(/C(C#N)=C/C2CC=CCC2)nc2ccccc21 (configuration not stated) | ? | ? | ? | ? | – | –
CN(C)C(CNC(=O)CCc1nc2cc(Cl)ccc2n(Cc2ccccc2)c1=O)c1ccccc1 (configuration not stated) | – | ? | 16.4µM | – | – | –
COC(=O)c1ccc2c(C)c(C(C)(C)O)[nH]c2c1 | – | – | – | – | – | –
OC(COCc1ccc2c(c1)OCO2)CN1CCN(Cc2ccccc2)CC1 (configuration not stated) | – | – | – | – | – | –
Cc1ccc(NC(=O)NCCCl)cc1S(=O)(=O)N1CCOCC1 | – | – | – | – | – | –
CCSC1=C(C#N)C2(CCCCC2)C(C#N)=C(N)N1 | – | – | ? | –[9.24 µM] | ? | ?
Cc1cccc(C)c1-n1nnnc1C(c1ccnc2ccccc12)N1CCOCC1 (configuration not stated) | – | – | – | – | – | –
CC(=O)c1cccc(NC(=O)C2Cc3c(-c4ccccc4Oc4ccccc4)ccnc3O2)c1 (configuration not stated) | ? | 18.4µM | 16.4µM | ? | – | ?
C=C1c2cc(OC)ccc2NC(=O)N1CC | – | – | – | – | – | 7.3µM
SMILES | HT1080NT lethal | DT40 TDP1 CPT | TDP1 cell noCPT | HT1080 IDH1KD tx | KB-3-1 tox | KB-V1 cytotox
COc1ccc(C(=O)NNC(=O)c2cc3ccccc3cc2O)cc1 | – | ? | 13µM | – | ? | ?
OC(c1ccc2c(c1)CN(Cc1ccc3nsnc3c1)CCO2)C1CCCCC1 (configuration not stated) | · | – | – | · | · | ·
COc1ccccc1C(=O)NNC(=O)c1cc2ccccc2cc1O | ? | 13µM | 18.4µM | ? | – | ?
SCc1nc2ccccc2[nH]1 | · | ? | 10µM | · | ? | ?
CCOc1cc(C=NNC(=O)c2cccc(S(=O)(=O)N3CCCC3)c2)ccc1O | – | – | ? | – | – | –
COc1ccc(CNC(=O)c2ccc3c(c2)CCN3S(=O)(=O)c2ccc(C)cc2)cc1 | · | 10.3µM | 13µM | · | – | –
O=C(Nc1cccc(S(=O)(=O)N2CCOCC2)c1)c1cnn2c(C(F)F)cc(-c3ccccc3)nc12 | – | ? | ? | – | – | –
O=C(CSc1nccc(=O)[nH]1)NC1CCCC1 | – | – | – | – | – | –
Cc1cc2c(cc1C)NC(CC(=O)Nc1cccc(C)c1C)C(=O)N2 (configuration not stated) | · | 15µM | 16µM | · | – | –
COc1cccc(/C=C2\SC(=S)N(CCC(=O)NC3C=CS(=O)(=O)C3)C2=O)c1 (configuration not stated) | 16.4µM | ? | ? | ? | ? | –
COc1ccc(N(Cc2cccs2)C(=O)COc2cccc(Cl)c2)cc1 | · | ? | ? | · | – | –
Cc1onc(-c2ccccc2)c1C(=O)NC1CCCCC1C (configuration not stated) | – | ? | – | – | – | –
Clc1ccc(NCc2nnc3n2CCCCC3)cc1 | – | – | – | – | – | –
N=C1S/C(=C\c2ccc(-c3cccc(Cl)c3)o2)C(=O)N1c1nccs1 | – | 3.3µM | 2.6µM | ? | 7.3µM | ?
COc1ccc(C)cc1N=Nc1ccc(O)c2ncccc12 | ? | 3.26µM | 2.59µM | ? | – | –
COc1cc(/C=N/NC(=O)CC23CC4CC(CC(C4)C2)C3)cc(Br)c1OCC(=O)N(C)C | ? | 21µM | 18µM | ? | – | –
Cc1ccc(C([O-])=C(C(=S)NCc2ccccc2)[n+]2cccc(CO)c2)cc1[N+](=O)[O-] | – | – | · | – | – | –
COc1ccc(C)cc1NCc1nnc2n1CCCCC2 | · | – | – | · | – | –
O=C(NNC(=O)c1cccc(Cl)c1)NNC(=O)c1cccc(Cl)c1 | – | – | – | ? | – | –
CCOC(=O)c1sc2nc(SC)nc(-c3ccc(Cl)cc3)c2c1N | – | 21µM | 15µM | – | – | –
CCCCN(CC)Cc1ccc(CNC(=S)Nc2cccc(F)c2)o1 | – | ? | 23µM | – | – | –
CC(C)(C)OC(=O)N1CCC(c2c(C(=O)N3CCN(c4ccccn4)CC3)cnn2-c2ccccc2Cl)CC1 | · | ? | 18.4µM | · | – | –
COC(=O)N1C(=O)[C@](c2ccc(Cl)cc2)(C(C)C)N1C(=O)OC | – | 13µM | 23.1µM | – | – | –
